# This is part of a sample that, as a whole, favours compounds with a hit. Of some 83,000 tested, about 20% had one in any assay.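 Testing used 96-well plates and a 48-hour single-concentration exposure. Example: -40 means 40% of the starting cells died.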 Unmarked numbers belong to inactive results. Activity calls are given as the source filed them. Rule for the calls: active = growth percent below 10; inactive = the rest.
# Experiments:
# Assay in all cases: NCI-60 one-dose screen, 48 h (100 = growth as untreated, 0 = no growth, -100 = all killed)
# Conditions in all cases: 10 µM unless noted
# DU-145 prostate = test system: DU-145 prostate
# K-562 leukemia = test system: K-562 leukemia
# MALME-3M melanoma = test system: MALME-3M melanoma
# MDA-MB-231 breast = test system: MDA-MB-231 breast
# RXF 393 renal = test system: RXF 393 renal
# SF-268 CNS = test system: SF-268 CNS
# SF-295 CNS = test system: SF-295 CNS
# SF-539 CNS = test system: SF-539 CNS
# UACC-257 melanoma = test system: UACC-257 melanoma
# M14 melanoma = test system: M14 melanoma
# HCT-15 colon = test system: HCT-15 colon
# HT29 colon = test system: HT29 colon
# SNB-75 CNS = test system: SNB-75 CNS
# SNB-19 CNS = test system: SNB-19 CNS
# U251 CNS = test system: U251 CNS
# PC-3 prostate = test system: PC-3 prostate
# SK-MEL-5 melanoma = test system: SK-MEL-5 melanoma
# UACC-62 melanoma = test system: UACC-62 melanoma
# LOX IMVI melanoma = test system: LOX IMVI melanoma
# SK-MEL-28 melanoma = test system: SK-MEL-28 melanoma
Compound,growth (DU-145 prostate) [%],growth (K-562 leukemia),growth (MALME-3M melanoma),growth (MDA-MB-231 breast),growth (RXF 393 renal),growth (SF-268 CNS),growth (SF-295 CNS),growth (SF-539 CNS),growth (UACC-257 melanoma),growth (M14 melanoma),growth (HCT-15 colon),growth (HT29 colon),growth (SNB-75 CNS),growth (SNB-19 CNS),growth (U251 CNS),growth (PC-3 prostate),growth (SK-MEL-5 melanoma),growth (UACC-62 melanoma),growth (LOX IMVI melanoma),growth (SK-MEL-28 melanoma)
N#Cc1c(NC(=O)c2cccc(C(F)(F)F)c2)sc2c1CCC(=O)C2,24,6.88% (active),-64.9% (active),-54.3% (active),-23.5% (active),1.68% (active),-6.4% (active),-57.8% (active),-3.73% (active),-68.2% (active),-39.4% (active),2.24% (active),-50.5% (active),12.3%,0.284% (active),-42% (active),-95.6% (active),-51.1% (active),-12.7% (active),-42.5% (active)
CCn1nc(C#Cc2c(C)ccc3c(Nc4ccc(Cl)cc4)nccc23)c2c(N)ncnc21,34.9,12.8%,-40.6% (active),8.63% (active),-4.58% (active),17.5%,4.88% (active),-31.6% (active),-9.69% (active),5.1% (active),23.3%,2.98% (active),-8.46% (active),9% (active),26%,18.9%,-43.9% (active),-4.21% (active),11.3%,0.371% (active)
N#Cc1c(Oc2ccc([N+](=O)[O-])cc2)nc2sc3cc(Cl)ccc3n2c1=N,105,118%,-10.6% (active),97.3%,32.6%,64.9%,76.4%,106%,57.6%,78%,102%,33.4%,29.7%,74.8%,75.9%,76.7%,58.1%,79.3%,92.1%,84.1%
C=CCN1C(=O)[C@]2(SC1=S)[C@H](c1cccc(Cl)c1)CN(C)[C@]21C(=O)NC2C=CC(Cl)=C[C@H]21 (stereo not given in full),48.8,22.9%,35.7%,26.8%,35.4%,52.9%,32.1%,81.1%,26.5%,29.9%,27%,27.9%,44.4%,59.9%,67.8%,7.5% (active),42%,36.1%,13.3%,64.1%
OC(c1cccc(OCc2ccccc2)c1)c1nnc(-c2ccccc2)o1 (stereo not given),107,91%,92.1%,89.9%,95.5%,95.3%,64%,93.1%,94.5%,105%,90%,116%,94.2%,99.4%,96.7%,81%,66.4%,61.7%,84.9%,108%
O=c1ccn(C2OC(F)(CO)C(O)C2F)c(=O)[nH]1 (stereo not given),110,112%,110%,114%,141%,100%,98.3%,100%,95.1%,95.3%,103%,94.5%,95.9%,105%,94.8%,93.1%,108%,103%,97.3%,109%
Cc1[nH]c(-c2nc3ccccc3[nH]2)c(C)c1C(=O)N1CCOCC1,107,106%,95.7%,83.7%,93.6%,99.5%,96%,96.2%,94.1%,95%,95.5%,98.3%,87.8%,88.7%,100%,98.8%,98.8%,90%,97.4%,105%
N#C/C(=C\c1ccc(Br)cc1)n1nnc2ccccc21,14.5,14.5%,24.1%,0.304% (active),-15.4% (active),23.9%,16.1%,-3.55% (active),13.4%,10.7%,2.5% (active),3.79% (active),24.8%,29%,-35.7% (active),12.7%,6.25% (active),14%,-75% (active),6.49% (active)
